Measured values published in PubChem BioAssay (EPA / NIEHS).
Where “and” joins values, the source holds several entries; their conditions need not be identical. Equal values may be shown once. Records with an inconclusive call do not appear. Calls of active or inactive are those of the source. How the source made its calls, unless noted: active means hit-call score of the fitted dose curve at least 0.9, where 1 is the maximum; inactive means score below 0.9.

Columns and labels:
[1] = biological target: Estrogen receptor (Homo sapiens) (UniProt P03372); experiment: CCTE_Deisenroth_AIME_384WELL_LUC_Active: CCTE's 384-well Estrogen Receptor Transactivation Assay with AIME metabolic competence (ERTA luciferase; metabolism positive), Deisenroth Lab (AID 2284030; active means hit-call score of the fitted dose curve at least 0.9, where 1 is the maximum)
How it was run: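 VM7Luc4E2 breast cells were given, for 24 hours, medium pre-incubated for 2 hours with parent chemical (0.002-200 uM, 10 concentrations) and alginate-encapsulated phenobarbital/beta-naphthoflavone-induced rat hepatic S9. Luciferase gain of signal was fitted against 17beta-estradiol; n=4 or more.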

[2] = CCTE_Deisenroth_AIME_384WELL_CTox_Active: Cytotoxicity Assessment (CTOX) in CCTE's 384-well Estrogen Receptor Transactivation Assay with AIME metabolic competence (metabolism positive), Deisenroth Lab (AID 2284037; active means hit-call score of the fitted dose curve at least 0.9, where 1 is the maximum;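 further: chemicals first conditioned 2 h by alginate-bound induced rat liver S9 before cells; activity means signal loss indicating cell death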)
How it was run: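 VM7Luc4E2 breast cells received medium pre-incubated 2 h with chemical over alginate microspheres holding induced male Sprague Dawley rat liver S9; viability read 24 h later by protease-substrate fluorescence. Loss of signal, bidirectional fit, 0.002–200 uM.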

[3] = biological target: Estrogen receptor (Homo sapiens) (UniProt P03372); experiment: CCTE_Deisenroth_AIME_384WELL_LUC_Inactive: CCTE's 384-well Estrogen Receptor Transactivation Assay without AIME metabolic competence (ERTA luciferase; metabolism negative), Deisenroth Lab (AID 2284038; active means hit-call score of the fitted dose curve at least 0.9, where 1 is the maximum;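 further: hits raise estrogen receptor luciferase signal so potencies reflect agonists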)
How it was run: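 Chemicals (10-point series, 0.002 - 200 uM) were incubated 2 hours with alginate-water microsphere lids lacking S9, then the conditioned medium was transferred to VM7Luc4E2 breast cells for 24 hour. Luciferase induction was read by bioluminescence, fitted upward relative to 17beta-estradiol.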

[4] = biological target: Estrogen receptor (Homo sapiens) (UniProt P03372); experiment: CCTE_Deisenroth_AIME_384WELL_LUC_Shift: CCTE's 384-well Estrogen Receptor Transactivation Assay with AIME metabolic competence data shift (ERTA luciferase; difference in metabolism positive and negative), Deisenroth Lab (AID 2284041);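 further: shift is response with S9 minus without S9 so positive means metabolism raised ER signal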
How it was run: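 Here, parent compounds undergo 2 h phase I metabolism by PB/BNF-induced rat S9 before 24 h transactivation in VM7Luc4E2 cells; the curve models S9-positive minus S9-negative response over a 10-point series.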

[5] = CCTE_Deisenroth_AIME_384WELL_CTox_Inactive: Cytotoxicity Assessment (CTOX) in CCTE's 384-well Estrogen Receptor Transactivation Assay without AIME metabolic competence (metabolism negative), Deisenroth Lab (AID 2284039; active means hit-call score of the fitted dose curve at least 0.9, where 1 is the maximum;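 further: cell viability via live-cell protease substrate cleaved to fluorescent probe; cells exposed 24 h to medium preincubated 2 h with alginate-water beads without S9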)
How it was run: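 VM7Luc4E2 human breast cells received conditioned medium from a 2 h incubation of chemical with alginate-water microspheres (no S9), then were exposed 24 h. Viability was read as protease-substrate cleavage to a fluorescent probe; loss of signal was fitted bidirectionally over 0.002–200 uM.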

[6] = CCTE_Shafer_MEA_dev_firing_rate_mean: CCTE's Neural Network Formation Assay for Mean Firing Rate, Shafer Lab (AID 2284031)
How it was run: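 Primary rat cortical neurons on 48-well, 16-electrode MEAs (PEI-coated, laminin at plating), exposed from day 0 with compound renewed at DIV 5 and 9. Spikes recorded DIV 5, 7, 9, 12; well-mean firing rate collapsed to trapezoidal AUC, loss-of-signal vs DMSO.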

[7] = CCTE_Shafer_MEA_dev_per_burst_spike_percent: CCTE's Neural Network Formation Assay for Percent of Spikes in a Burst, Shafer Lab (AID 2284032)
How it was run: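 Rat primary cortical neurons on 16-electrode MEA wells, dosed from plating day 0 for 12 days with renewal on DIV 5 and 9; spikes-in-bursts percentage averaged over bursting electrodes, collapsed as AUC across days 5, 7, 9, 12; loss direction versus DMSO.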

[8] = CCTE_Shafer_MEA_dev_active_electrodes_number: CCTE's Neural Network Formation Assay for Number of Active Electrodes, Shafer Lab (AID 2284040; active means hit-call score of the fitted dose curve at least 0.9, where 1 is the maximum;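 on AC50: potency for loss of active electrodes versus DMSO so lower counts are hits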)
How it was run: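 Rat cortical primary cultures, 1.5 x 10^5 cells/well, PEI-coated MEA, laminin drop. Continuous exposure DIV 0–12; full media/compound change DIV 5, 9. Readout: electrodes with mean firing ≥5 spikes/min; AUC across days; loss vs DMSO.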

[9] = CCTE_Shafer_MEA_dev_burst_rate: CCTE's Neural Network Formation Assay for Burst Rate, Shafer Lab (AID 2284042)
How it was run: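 Rat primary cortical cultures on PEI/laminin MEA; compound from plating, re-dosed at DIV 5, 9 media change. Single-electrode bursts/recording length, well mean of active electrodes; AUC over DIV 5–12 recordings; loss-of-signal vs DMSO.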

[10] = CCTE_Shafer_MEA_dev_per_burst_interspike_interval: CCTE's Neural Network Formation Assay for Burst Interspike Interval, Shafer Lab (AID 2284044);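 further: mean spike spacing inside bursts as AUC over recordings on days 5 7 9 12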
How it was run: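 Mean interspike interval within single-electrode bursts, averaged over bursting electrodes, from rat cortical cultures on MEA plates recorded on days 5, 7, 9 and 12. Continuous compound exposure from plating; trapezoidal AUC fitted downward relative to DMSO.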

[11] = CCTE_Shafer_MEA_dev_burst_duration_mean: CCTE's Neural Network Formation Assay for Mean Burst Duration, Shafer Lab (AID 2284045)
How it was run: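 Primary rat cortical neurons on PEI-coated 16-electrode MEA wells, exposed from plating through day 12 with compound renewed at DIV 5 and 9; spontaneous activity recorded days 5, 7, 9, 12. Well-mean burst duration collapsed as trapezoidal AUC, fitted for loss versus DMSO.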

[12] = CCTE_Shafer_MEA_dev_interburst_interval_mean: CCTE's Neural Network Formation Assay for Mean Interburst Interval, Shafer Lab (AID 2284046);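 further: well-mean interburst interval of bursting electrodes as AUC over four recording days; curve fitted for decrease in interburst interval relative to DMSO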
How it was run: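 Rat cortical neurons, 1.5 x 10^5 cells/well, 48-well MEA; compound from day 0 through DIV 12, media and treatment renewed DIV 5/9. Recordings DIV 5, 7, 9, 12; well-mean interburst interval → trapezoidal AUC, loss direction vs DMSO.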

[13] = CCTE_Shafer_MEA_dev_inter_network_spike_interval_mean: CCTE's Neural Network Formation Assay for Mean Inter-network Spike Interval, Shafer Lab (AID 2284047)
How it was run: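 Primary rat cortical neurons on PEI-coated 48-well MEAs (16 electrodes/well) were exposed from plating day 0 to DIV 12, with dosing renewed at DIV 5 and 9. Recordings at DIV 5, 7, 9, 12 were collapsed by trapezoidal AUC, loss-of-signal fit vs DMSO.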

[14] = CCTE_Shafer_MEA_dev_network_spike_number: CCTE's Neural Network Formation Assay for Number of Network Spikes, Shafer Lab (AID 2284048);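 further: synchronized bursts across electrodes counted on days 5 7 9 12 and integrated as AUC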
How it was run: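 Primary rat cortical neurons were seeded at 1.5 x 10^5 cells/well on PEI-coated 16-electrode MEA wells with laminin, exposed from plating day 0, compound renewed at DIV 5 and 9. Network spikes were recorded on days 5, 7, 9, 12 and summarized as trapezoidal AUC versus DMSO.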

[15] = CCTE_Shafer_MEA_dev_network_spike_peak: CCTE's Neural Network Formation Assay for Mean Number of Electrodes in Network Spike, Shafer Lab (AID 2284049)
How it was run: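 Continuous 12-day exposure of rat cortical cultures, starting at plating, on MEA plates. Endpoint: electrodes participating in network-spike peaks, AUC across DIV 5–12, DMSO as negative control.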

[16] = CCTE_Shafer_MEA_dev_spike_duration_mean: CCTE's Neural Network Formation Assay for Mean Spike Duration, Shafer Lab (AID 2284051);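 further: mean network spike duration pooled as area under curve over DIV 5 to 12 recordings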
How it was run: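 Rat cortical primary cultures, 48-well MEA (16 electrodes/well); compound from plating, renewed DIV 5, 9. Network spike duration (AxIS adaptive detector) recorded DIV 5/7/9/12, combined as trapezoidal AUC; loss direction vs DMSO.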

[17] = CCTE_Shafer_MEA_dev_network_spike_duration_std: CCTE's Neural Network Formation Assay for Standard Deviation of Network Spike Duration, Shafer Lab (AID 2284052);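 further: area under curve of spike duration SD across recording days 5 to 12; hits are decreases in network spike duration SD versus DMSO vehicle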
How it was run: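 Rat cortical cultures, 1.5 x 10^5 cells/well, exposed continuously from plating to DIV 12 with media/compound renewal at DIV 5, 9. Spontaneous activity recorded DIV 5/7/9/12, AxIS adaptive spike detector; AUC across days; negative direction vs DMSO.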

[18] = CCTE_Deisenroth_AIME_96WELL_CTox_Inactive: Cytotoxicity Assessment (CTOX) in CCTE's 96-well Estrogen Receptor Transactivation Assay without AIME metabolic competence (metabolism negative), Deisenroth Lab (AID 2284029; active means hit-call score of the fitted dose curve at least 0.9, where 1 is the maximum)
How it was run: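 Chemicals (10-point series, 0.002-200 uM) were incubated 2 h with alginate-water microspheres lacking S9. The conditioned medium was then transferred onto VM7Luc4E2 cells for 24 h. Viability was measured by protease-substrate cleavage to a fluorescent probe, with loss of signal fitted bidirectionally; n≥4 experimental replicates.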

[19] = CCTE_Shafer_MEA_dev_bursting_electrodes_number: CCTE's Neural Network Formation Assay for Number of Bursting Electrodes, Shafer Lab (AID 2284043; active means hit-call score of the fitted dose curve at least 0.9, where 1 is the maximum;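 further: potency is for loss of bursting electrodes relative to DMSO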)
How it was run: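 Primary rat cortical neurons were cultured on PEI-coated 48-well MEA plates (16 electrodes/well) and exposed from plating through day 12, with compound renewed at feeds on DIV 5 and 9. Electrodes bursting ≥1 per 2 min were counted on DIV 5, 7, 9, 12; trapezoidal AUC taken.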

Measured: AC50

Sequence of Estrogen receptor (Homo sapiens) (P03372 whole entry, looked up): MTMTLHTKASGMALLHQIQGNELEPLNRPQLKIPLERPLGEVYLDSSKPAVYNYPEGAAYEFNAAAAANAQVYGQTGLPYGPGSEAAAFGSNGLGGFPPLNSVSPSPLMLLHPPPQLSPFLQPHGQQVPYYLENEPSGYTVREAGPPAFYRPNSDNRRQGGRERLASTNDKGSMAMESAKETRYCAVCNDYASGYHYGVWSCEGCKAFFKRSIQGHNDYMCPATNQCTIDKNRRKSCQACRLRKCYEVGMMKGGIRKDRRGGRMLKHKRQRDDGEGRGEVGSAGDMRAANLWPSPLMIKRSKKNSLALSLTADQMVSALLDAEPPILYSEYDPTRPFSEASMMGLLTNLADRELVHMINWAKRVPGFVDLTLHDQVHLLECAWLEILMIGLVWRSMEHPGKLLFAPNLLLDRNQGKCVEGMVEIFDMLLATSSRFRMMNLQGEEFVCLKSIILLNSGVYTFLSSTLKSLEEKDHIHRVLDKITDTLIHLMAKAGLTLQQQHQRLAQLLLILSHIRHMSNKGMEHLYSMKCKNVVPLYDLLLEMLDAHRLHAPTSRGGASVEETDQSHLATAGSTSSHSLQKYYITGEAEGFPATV

CC(=O)c1ccc2ccccc2c1
inactive: [2] | [3] | [4]
active: [1] 74.9 µM

Cc1cccc(O)c1
inactive: [1] | [2] | [3] | [5] | [4]

c1ccc2scnc2c1
not listed: [2] | [5] | [18] | [19]
inactive: all other assays above

CC(=O)Oc1c(C)c(C)c2c(c1C)CC[C@@](C)(CCC[C@H](C)CCC[C@H](C)CCCC(C)C)O2
inactive: [1] | [2] | [3] | [4]

C=C(C)C(N)=O
inactive: [1] | [2] | [3] | [5] | [4]

C1CCCNCC1
inactive: [1] | [2] | [3] | [5] | [4]

C[C@]12CC[C@@H]3c4ccc(O)cc4CC[C@H]3[C@@H]1CC[C@@H]2O
active: [8] 10 µM and 13.5 µM | [19] 10 µM
not listed: [1] | [2] | [3] | [4] | [5]
inactive: all other assays above
